According to PubChem BioAssay AID1159580 (chemical genetic matrix, 2015):
Among all 5,500 compounds or so, about 2,000 (36%) were called active. Roughly 18% stayed inconclusive and do not appear here. The list shows a part of the results. Values without a mark were called inactive. Rule as the data show it: active = normalized growth mostly below about 0.91 (no sharp cut-off); inconclusive = no clear call, values can overlap the other calls; inactive = mostly above about 0.92.

Assay: chemical genetic growth profiling, strain panel (AID 1159580);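 also: tested at 20 µM; growth read once vehicle control cultures reached saturation at 30 °C; 1 = growth at the plate median or of vehicle wells; lower values mean less growth of the strain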
Conditions: S. cerevisiae deletion strains, growth OD

## CSc1n[nH]c(-c2cc(C(C)(C)C)oc2C)c1C#N
Locus YAR019C, strain CDC15, hits give low values
  normalized growth: 0.949
Locus YBL105C, strain PKC1, hits give low values
  normalized growth: 0.951
Locus YBR135W, strain CKS1, hits give low values
  normalized growth: 0.952
Locus YBR136W, strain MEC1, hits give low values
  normalized growth: 0.967
Locus YBR160W, strain CDC28, hits give low values
  normalized growth: 0.955
Locus YDL017W, strain CDC7, hits give low values
  normalized growth: 0.953
Locus YDL028C, strain MPS1, hits give low values
  normalized growth: 0.966
Locus YDL101C, strain DUN1, hits give low values
  normalized growth: 0.967
Locus YDL108W, strain KIN28, hits give low values
  normalized growth: 0.937
Locus YDL132W, strain cdc53, hits give low values
  normalized growth: 0.933
Locus YDL214C, strain PRR2, hits give low values
  normalized growth: 0.847
Locus YDR052C, strain DBF4, hits give low values
  normalized growth: 0.964
Locus YDR054C, strain cdc34, hits give low values
  normalized growth: 0.934
Locus YDR226W, strain ADK1, hits give low values
  normalized growth: 0.952
Locus YDR477W, strain SNF1, hits give low values
  normalized growth: 0.835
Locus YER123W, strain YCK3, hits give low values
  normalized growth: 0.834
Locus YER133W, strain GLC7, hits give low values
  normalized growth: 0.867
Locus YFL009W, strain cdc4, hits give low values
  normalized growth: 0.962
Locus YFL029C, strain CAK1, hits give low values
  normalized growth: 0.928
Locus YFR003C, strain YPI1, hits give low values
  normalized growth: 0.95
Locus YFR019W, strain FAB1, hits give low values
  normalized growth: 0.943
Locus YFR028C, strain CDC14, hits give low values
  normalized growth: 0.979
Locus YGR040W, strain KSS1, hits give low values
  normalized growth: 0.847
Locus YGR052W, strain FMP48, hits give low values
  normalized growth: 0.833
Locus YGR092W, strain DBF2, hits give low values
  normalized growth: 0.78
Locus YHR030C, strain SLT2, hits give low values
  normalized growth: 0.542 (active)
Locus YHR079C, strain IRE1, hits give low values
  normalized growth: 0.86
Locus YHR082C, strain KSP1, hits give low values
  normalized growth: 0.818
Locus YHR205W, strain SCH9, hits give low values
  normalized growth: 0.908
Locus YIL147C, strain SLN1, hits give low values
  normalized growth: 0.954
Locus YJL095W, strain BCK1, hits give low values
  normalized growth: 0.744
Locus YJL128C, strain PBS2, hits give low values
  normalized growth: 0.894
Locus YJL157C, strain FAR1, hits give low values
  normalized growth: 0.883
Locus YJR016C, strain ILV3, hits give low values
  normalized growth: 0.946
Locus YJR066W, strain TOR1 (second series), hits give low values
  normalized growth: 0.897
Locus YJR066W, strain TOR1, hits give low values
  normalized growth: 0.789
Locus YKL048C, strain ELM1, hits give low values
  normalized growth: 0.949
Locus YKL067W, strain YNK1, hits give low values
  normalized growth: 0.846
Locus YKL101W, strain HSL1, hits give low values
  normalized growth: 0.914
Locus YKL193C, strain SDS22, hits give low values
  normalized growth: 0.948
Locus YKL203C, strain TOR2, hits give low values
  normalized growth: 0.908
Locus YLR113W, strain HOG1, hits give low values
  normalized growth: 0.776 (active)
Locus YLR133W, strain CKI1, hits give low values
  normalized growth: 0.888
Locus YLR403W, strain SFP1, hits give low values
  normalized growth: 0.885
Locus YML070W, strain DAK1, hits give low values
  normalized growth: 0.879
Locus YMR001C, strain CDC5, hits give low values
  normalized growth: 0.945
Locus YMR205C, strain PFK2 (second series), hits give low values
  normalized growth: 0.888
Locus YMR277W, strain FCP1, hits give low values
  normalized growth: 0.938
Locus YNL006W, strain LST8, hits give low values
  normalized growth: 0.947
Locus YNL020C, strain ARK1, hits give low values
  normalized growth: 0.892
Locus YNL161W, strain CBK1, hits give low values
  normalized growth: 0.948
Locus YNL183C, strain NPR1, hits give low values
  normalized growth: 0.815
Locus YNL207W, strain RIO2, hits give low values
  normalized growth: 0.937
Locus YNL222W, strain SSU72, hits give low values
  normalized growth: 0.944
Locus YNL307C, strain MCK1 (second series), hits give low values
  normalized growth: 0.89
Locus YOL078W, strain AVO1, hits give low values
  normalized growth: 0.943
Locus YOL136C, strain PFK27, hits give low values
  normalized growth: 0.906
Locus YOR061W, strain CKA2, hits give low values
  normalized growth: 0.909
Locus YOR119C, strain RIO1, hits give low values
  normalized growth: 0.83
Locus YOR231W, strain MKK1, hits give low values
  normalized growth: 0.847
Locus YOR329C, strain SCD5, hits give low values
  normalized growth: 0.948
Locus YPL031C, strain PHO85, hits give low values
  normalized growth: 0.824
Locus YPL153C, strain RAD53, hits give low values
  normalized growth: 0.819
Locus YPL204W, strain HRR25, hits give low values
  normalized growth: 0.818
Locus YPL209C, strain IPL1, hits give low values
  normalized growth: 0.959
Locus YPL256C, strain CLN2, hits give low values
  normalized growth: 0.814 (active)
Locus YPR025C, strain CCL1, hits give low values
  normalized growth: 0.948
Locus YPR106W, strain ISR1, hits give low values
  normalized growth: 0.947
Locus YPR111W, strain DBF20, hits give low values
  normalized growth: 0.94
Strain NNK1, hits give low values
  normalized growth: 0.943
Strain TSCII, hits give low values
  normalized growth: 0.925
